Screening data from PubChem BioAssay.
This is a sample that favours compounds with a hit; in the whole collection about 11% have one here.
ERK AVP block – blocks ERK signaling stimulated by vasopressin; HEK293-V1b, vasopressin-stimulated pERK AlphaScreen; Potency, µM (highest dose often 57.5 µM), usual class: inhibitors; hit rate 0.99% among 72,000; AID 995; further: nearly all actives have a fitted effect of over 55% in size
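qHTS, compounds titrated on V1b-expressing HEK293 cells. Preincubation 30 min at 37C, vasopressin 25 nM for 5 min, lysis 10 min, bead incubation 5 hr at room temperature.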
PK Bst – modulators of Bacillus stearothermophilus pyruvate kinase. purified pyruvate kinase, luminescence ATP production; ribose 5-phosphate activator present at AC10. Potency, µM. hit rate 1.2% among 51,000. AID 361; in the data active means potency below about 11 µM; inconclusive means mostly about 12 µM to 25 µM;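 the screen sought inhibitors and activators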
Luciferase inh – firefly luciferase inhibition; P08659; purified firefly luciferase, luminescence, 8 min; Potency, µM (doses to about 57.1 µM), most hits filed as inhibitors; hit rate 2.2% among 72,000; AID 411; further: nearly all actives have a fitted effect of over 40% in size
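Luminescence read-out after 8 min at room temperature; enzyme reaction used luciferin plus 10 uM ATP (linear range) in imidazole buffer pH 7.2 with KCl, MgCl2, Tween 20 and BSA. Each sample was run as a titration.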
HADH2 inhib – blocks human hydroxyacyl-CoA dehydrogenase type II. hit rate 3.4% among 73,000. recombinant HADH2, NADH fluorescence, beta-hydroxybutyryl-CoA. Potency, µM (highest dose often 57.1 µM), hits mostly inhibitors. Q99714; further: nearly all actives have a fitted effect of over 60% in size
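E. coli-expressed His-tagged HADH2 tested at 20 nM in alkaline Tris buffer (pH 9.0); oxidation of 90 uM beta-hydroxybutyryl-CoA with 1 mM NAD+ tracked fluorimetrically for 4 min.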
HSD17B inh – blocks hydroxysteroid 17-beta dehydrogenase activity; hit rate 7.6% among 75,000; Potency, µM (top dose mostly 57.1 µM), most hits filed as inhibitors; recombinant HSD17B10, NADH fluorescence kinetic; Q99714; AID 893;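 further: the protocol describes HADH2 (HSD17B10) and not the HSD17B4 of the title; nearly all actives have a fitted effect of over 70% in size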
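20 nM HADH2, pH 9.0 Tris/Tween; cpd preinc 15 min RT; start w/ 1 mM NAD+ + 90 uM b-hydroxybutyryl-CoA; kinetic fluor ex360/em450 q30s x 4 min; delta last-first.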
15-hLO inh – blocks human 15-lipoxygenase activity | P16050 | purified 15hLO-1, xylenol orange hydroperoxide absorbance | Potency, µM (top dose mostly 57.1 µM), actives largely listed as inhibitors | hit rate 1.4% among 74,000 | AID 887; further: nearly all actives have a fitted effect of over 55% in size
Target sequence (P16050 whole entry, looked up): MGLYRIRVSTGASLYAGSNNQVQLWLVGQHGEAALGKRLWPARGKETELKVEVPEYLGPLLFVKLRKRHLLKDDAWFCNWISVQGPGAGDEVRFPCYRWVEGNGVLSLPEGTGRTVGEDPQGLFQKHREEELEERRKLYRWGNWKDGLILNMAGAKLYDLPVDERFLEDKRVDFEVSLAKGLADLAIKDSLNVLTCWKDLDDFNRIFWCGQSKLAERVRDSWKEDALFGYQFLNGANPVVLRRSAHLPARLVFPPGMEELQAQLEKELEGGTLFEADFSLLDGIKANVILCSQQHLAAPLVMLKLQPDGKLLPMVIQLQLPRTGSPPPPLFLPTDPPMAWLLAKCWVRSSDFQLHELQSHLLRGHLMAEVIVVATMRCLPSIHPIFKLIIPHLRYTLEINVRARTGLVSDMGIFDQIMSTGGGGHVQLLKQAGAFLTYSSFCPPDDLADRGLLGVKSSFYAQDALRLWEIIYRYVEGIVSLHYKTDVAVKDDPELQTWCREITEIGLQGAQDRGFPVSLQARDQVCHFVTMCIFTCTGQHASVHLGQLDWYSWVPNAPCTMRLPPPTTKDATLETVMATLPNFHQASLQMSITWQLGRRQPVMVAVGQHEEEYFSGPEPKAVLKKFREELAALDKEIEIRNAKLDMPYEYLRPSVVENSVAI
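Quantitative HTS in 25 mM Hepes pH 7.5 containing 0.01% Triton X-100: human 15hLO-1 at 40 nM, arachidonic acid at 50 uM, 6 min turnover. Product quantified via ferrous oxidation/xylenol orange, 573:405 nm absorbance ratio.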
A number is an active result; – = inactive; ? = inconclusive; · = not tested or not shown; [ ] = another dose, or the depositor's remark. Unless noted, the call rests on the fitted dose curve; in most records, active means well fitted curve in the direction sought with a large enough effect; inconclusive means small, poorly fitted or top-dose-only effect, or another doubt; inactive means no such curve, though single readings can be large; an effect the other way counts as inactive or inconclusive.

SMILES | ERK AVP block | PK Bst | Luciferase inh | HADH2 inhib | HSD17B inh | 15-hLO inh
CCOC(=O)CCc1nc2ccccc2[nH]c1=O | – | – | – | – | 32µM | –
CCCS(=O)(=O)NCCc1cc2ccc(OC)cc2[nH]c1=O | · | · | – | – | 32µM | –
Cc1nc2c(C(=O)NCc3ccc4c(c3)OCO4)c[nH]n2c(=O)c1Cl | – | – | – | ? | 32µM | –
CC(=O)Oc1cc(-c2coc3cc(OC(C)=O)c(OC(C)=O)c(OC(C)=O)c3c2=O)cc(OC(C)=O)c1OC(C)=O | – | · | · | · | ? | 16µM
S=C(c1ccc(-c2ccccc2Cl)o1)N1CCOCC1 | 25µM | · | 16µM | 1.6µM | ? | ?
O=C(/C=C\c1ccccc1)c1ccccc1O | –[11.5 µM] | · | –[11.4 µM] | –[11.4 µM] | –[11.4 µM] | –[11.4 µM]
CC1CCCCN1Cc1nc2c(c(=O)n(C)c(=O)n2C)n1CCCc1ccccc1 (stereo not given) | – | – | – | – | – | –
Cc1cc(O)c(C(C)C)cc1N=Cc1ccccc1O | –[11.5 µM] | · | –[11.4 µM] | –[11.4 µM] | –[11.4 µM] | ?
Cc1cc(C(N)=O)c2cc(Br)ccc2n1 | – | · | – | – | – | –
N=C(N)SCc1cccc2c(=O)cc(-c3ccccc3)oc12 | –[11.5 µM] | · | –[11.4 µM] | –[11.4 µM] | –[11.4 µM] | –[11.4 µM]
COc1ccc(C(=O)N2CCC3(CCCN(C(=O)Nc4cccc(C#N)c4)C3)CC2)cc1 | – | · | –[11.4 µM] | – | – | –
COc1ncc2nc(-c3cccs3)c(=O)n(C)c2n1 | – | · | –[11.4 µM] | – | 13µM | –
COc1c(Cl)ccc(Cl)c1C(=O)O | – | · | · | · | ? | –
Cc1ccc2nc(-c3cccc(NC(=O)c4ccc5c(c4)OCCO5)c3)oc2c1 | – | · | ? | ? | 25µM | –
Cc1ccc2cc(C(c3nnnn3C3CCCC3)N(Cc3cccnc3)Cc3ccco3)c(=O)[nH]c2c1 (stereo not given) | – | – | – | – | – | –
COc1ccc(S(=O)(=O)N2CCN(c3c(C)cccc3C)CC2)cc1OC | · | · | – | – | – | –
S=C(c1ccc(-c2ccc(Cl)c(Cl)c2)o1)N1CCOCC1 | ? | · | 7.9µM | 10µM | – | ?
CC1CCCCN1CCn1cnc2c([nH]c3ccccc32)c1=O (stereo not given) | – | · | – | – | – | –
Cc1occc1-c1nnc(SCc2nnc(-c3ccc(Cl)cc3)o2)n1C | – | 4.5 | – | – | – | –
N=c1c(S(=O)(=O)c2ccc(Cl)cc2)cc2c(=O)n3ccccc3nc2n1CCN1CCOCC1 | – | – | – | – | 13µM | –
Nc1nc2nccc(-c3ccc(Cl)cc3)n2n1 | – | 6 | ? | 3.2µM | 32µM | –
COc1ccc(C(=S)N(C)C)cc1OC | · | · | · | 3.2µM | – | –
O=C(O)/C=C\[C@H](O)c1ccc(Cl)cc1 | – | · | – | – | – | ?
O=c1oc2c(CN3CCCCCC3)c(O)ccc2cc1-c1nc2ccccc2[nH]1 | – | – | – | – | 25µM | –
c1ccc2c(c1)nnn2Cc1nnc2sc(-c3ccc4c(c3)OCCO4)nn12 | – | – | – | 6.3µM | 16µM | 13µM
SMILES | ERK AVP block | PK Bst | Luciferase inh | HADH2 inhib | HSD17B inh | 15-hLO inh
C[C@@H]1Cc2ccccc2N1NC(=O)c1ccc(Cl)c(S(N)=O)c1 (stereo not given in full) | – | · | – | – | – | –
N#Cc1c(N)sc(=S)c2c1CCCC2 | – | – | – | – | 25µM | –
Cc1nnc(NC(=O)c2ccco2)s1 | · | · | – | – | – | –
COc1ccc(N2CCN(C(=O)COc3ccccc3)CC2)cc1 | ? | · | – | –[11.4 µM] | – | –[11.4 µM]
N[C@H](COP(=O)(O)O)C(=O)O | · | · | – | – | · | ·
Cc1ccc(S(=O)(=O)c2cc3c(=O)n4ccccc4nc3n(Cc3ccco3)c2=N)cc1 | – | – | – | – | 3.2µM | –
O=C(Cn1nnc(-c2ccc3c(c2)OCO3)n1)N1CCOCC1 | – | – | – | – | – | –
Cc1cnc(CNc2ccnc(-c3ccc(C(=O)N(C)C)cc3)n2)cn1 | – | · | –[2.29 µM] | – | – | –
Cc1ccc(-n2ncc3c(=O)n(CC(=O)N4CCCc5ccccc54)cnc32)cc1C | 25µM | · | – | – | ? | –
CC1Cc2c(-c3ccccc3)nc3c(c2CO1)CN(CCOc1ccccc1)CC3 (stereo not given) | –[11.5 µM] | · | · | –[11.4 µM] | –[11.4 µM] | –[11.4 µM]
COC(=O)Nc1nnc(-c2ccncc2)s1 | – | – | – | 15.8µM | 25.1µM | –
Cc1csc2c(C#N)c(=O)c3c(n12)CCC3 | ? | – | – | – | 15.8µM | –
